Laboratory results from ChEMBL document CHEMBL1157539, “Thousands of chemical starting points for antimalarial lead identification” (Nature, 2010).

These compounds were tested on Plasmodium falciparum (assay: GSK_TCMDC: Inhibition of Plasmodium falciparum 3D7 in whole red blood cells, using parasite LDH activity as an index of growth. Test compounds present at 2uM).
Type: functional

CCc1c(C(=O)NC2CCC(N3CCC(c4ccccc4OC)CC3)CC2)[nH]c2ccc(OC)cc12 (stereo not drawn) was tested. Which Inhibition did it give?
Its Inhibition is 100%.

CCC(C)NS(=O)(=O)c1ccc2nc(Nc3ccc(C)c(Cl)c3)n(C3CCCCC3)c2c1 (stereo not drawn) was tested. Which Inhibition did it give?
The Inhibition was 99%.

How did the Inhibition turn out when Cc1nc2c(s1)c(=O)cc(CCc1cccc(F)c1F)n2CC(=O)N(Cc1ccc(-c2ccc(C(F)(F)F)cc2)cc1)C1CCN(C(C)C)CC1.O=C(O)C(O)C(O)C(=O)O was run?
Its Inhibition is 100%.

Which Inhibition does the source give for Cc1cc(S(=O)(=O)N2CCCCC(c3ccc(C(F)(F)F)cc3)=N2)c(Cl)cc1Cl here?
The Inhibition was 97%.

How did the Inhibition turn out when Cc1ccccc1C1CCN(C2CCC(NC(=O)/C=C/c3cccc(Cl)c3Cl)CC2)CC1 (stereo not drawn) was run?
Its Inhibition is 94%.

For CCCCCCNc1cc(C)nc(NC(=N)Nc2cccc(C(F)(F)F)c2)n1, which Inhibition is on record?
Its Inhibition is 100%.

How did the Inhibition turn out when Cl.Oc1ccc(-c2cc(COc3ccccc3C(F)(F)F)c(C3=CCNCC3)cc2COc2ccccc2C(F)(F)F)cc1 was run?
The Inhibition was 100%.

Br.N=C1c2ccccc2CN1CC(=O)c1ccc(Cl)c(Cl)c1 was tested. Which Inhibition did it give?
The Inhibition was 98%.

Which Inhibition does the source give for COc1c(C)[nH]c(C)c(-c2ccc(Oc3cccc(C(F)(F)F)c3)cc2)c1=O here?
Its Inhibition is 98%.

For CCCc1ccc(C2CCN(CCCCNC(=O)c3ccc(NC(=O)c4ccc(Cl)cc4)cc3)CC2)cc1, which Inhibition is on record?
The Inhibition was 100%.

How did the Inhibition turn out when Cc1cc(N[C@@H](CC(C)C)C(=O)NCCOc2ccccc2)nc(NCC2CCCCC2)n1.O=C(O)C(F)(F)F was run?
Its Inhibition is 97%.

With COc1ccccc1CCNc1nc(C)cc(N[C@@H](CC(C)C)C(=O)Nc2ccccc2)n1.O=C(O)C(F)(F)F as the compound, how does the Inhibition read?
The Inhibition was 100%.

For COc1ccc2nccc([C@@H](O)CN3CCC(NCc4ccc(OC)c(NC=O)c4)CC3)c2c1, which Inhibition is on record?
Its Inhibition is 97%.
